ABHD5-PLIN5 inh: blocks binding of human ABHD5 to perilipin-5; Split G. princeps luciferase complementation, luminescence, 4 h; inhibition, % at 4 µM; 0.78% of 360,000 active;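 active = inhibition above the mean inhibition across every tested compound plus 3 SD, cut at about 22% in these data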;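 also: 0% = DMSO only wells and the 100% control is not disclosed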
LEDGF integ inh: blocks HIV-1 LEDGF/p75-dependent DNA integration. TR-FRET IN-LEDGF/p75 DNA integration, Eu/Cy5. inhibition, % at 3.7 µM. 0.64% of 370,000 active. AID 743269;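 active = inhibition above the screen-wide mean plus 3 SD, cut at about 13% in these data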;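 also: signal is the Cy5 over europium emission ratio at 671 and 618 nm; 0% = plate median of compound wells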
PRMT1 FP inh: PRMT1 (human) inhibition, primary screen; Q99873; recombinant PRMT1, activity-based probe fluorescence polarization; inhibition, % at 2.79 µM; 1.3% of 370,000 active;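 active = inhibition above about 21% made by adding two undisclosed values, limit read from the data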
UHRF1 MBD2 ctr: UHRF1 methyl-DNA binding inhibition. Q96T88. UHRF1 binding to methylated oligo, TR-FRET. inhibition, % at 4.4 µM. 0.75% of 370,000 active; in the data active = inhibition above about 21%;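 also: UHRF1 SRA domain binding a hemimethylated CpG hairpin DNA probe; 0% = median of test compound wells and 100% = reference inhibitor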
rCAG RNA binder: molecules binding r(CAG) RNA repeats. AID 651821. r(CAG) RNA repeat, TO-PRO-1 dye displacement fluorescence. inhibition, % at 3 µM. 1.3% of 370,000 active;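 active = inhibition above the plate cutoff, the mean of all test compounds on that plate plus 3 SD, cut at about 35% in these data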;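 also: 0% = DMSO alone and 100% = 100 µM mitoxantrone as full dye displacement; higher means more dye released from RNA so lower well fluorescence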
MBD2 DNA inh: inhibitors of human MBD2 binding to methylated oligonucleotide. AID 686964. Q9UBB5. TR-FRET. 0.31% of 370,000 active. inhibition, % at 4.4 µM; in the data active = inhibition above about 13%
Target sequence (Q9UBB5 whole entry, looked up): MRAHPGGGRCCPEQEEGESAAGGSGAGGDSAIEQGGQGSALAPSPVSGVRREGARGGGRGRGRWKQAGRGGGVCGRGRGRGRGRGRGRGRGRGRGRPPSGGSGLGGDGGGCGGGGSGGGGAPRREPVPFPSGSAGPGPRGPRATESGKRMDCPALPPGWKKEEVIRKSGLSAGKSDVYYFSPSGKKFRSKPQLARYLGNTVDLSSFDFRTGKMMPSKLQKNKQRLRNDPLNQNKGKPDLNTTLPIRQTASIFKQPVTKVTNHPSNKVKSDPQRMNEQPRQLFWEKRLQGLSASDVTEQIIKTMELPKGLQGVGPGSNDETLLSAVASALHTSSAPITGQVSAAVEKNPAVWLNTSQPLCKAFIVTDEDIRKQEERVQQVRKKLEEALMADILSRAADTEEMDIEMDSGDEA
rCAG binder conf: r(CAG) RNA repeat binding, confirmation. shares compounds with rCAG RNA binder. TO-PRO-1 dye displacement fluorescence. inhibition, % at 3 µM. 70% of 4,300 active;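 active = inhibition above a per-plate cutoff, the mean inhibition of sample wells plus 3 SD, cut at about 35% in these data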;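 also: loss of TO-PRO-1 fluorescence as compound displaces dye from 1x1 AA loop RNA; 0% = DMSO only wells and 100% = 100 µM mitoxantrone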
dCAG dye counter: counter-screen for rCAG RNA binders: DNA CAG dye complex inhibitors | shares compounds with rCAG RNA binder | inhibition, % at 3 µM | d(CAG) DNA oligo TO-PRO-1 dye displacement, fluorescence | 94% of 4,300 active;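 active = inhibition above its plate's cutoff, the mean test-well inhibition plus 3 SD, cut at about 4.8% in these data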;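 also: 0% = DNA dye mix with DMSO and 100% = 100 µM mitoxantrone; hits displace the dye from DNA and so lower well fluorescence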
Numbers without * were called inactive; x = no result given. A selection: hits, their analogues and other compounds. The true share with any hit is near 4.1%.

SMILES	ABHD5-PLIN5 inh	LEDGF integ inh	PRMT1 FP inh	UHRF1 MBD2 ctr	rCAG RNA binder	MBD2 DNA inh	rCAG binder conf	dCAG dye counter
N#CC(=C(O)CN1CCN(c2ccccc2F)CC1)c1nc(-c2ccccc2)cs1	-3	-2	2	-2	51*	4	51*	18*
Nn1c(SCC(=O)N2CCOCC2)nnc1-c1cc(-c2ccc(Cl)cc2)n[nH]1	x	-1	2	-3	3	2	x	x
C#CCOCCOCCOCCNc1nc(N2CCN(C(=O)[C@H]([C@@H](C)CC)n3cc(CCCCN)nn3)CC2)nc(N2CCN(C(=O)[C@H](Cc3ccc(O)cc3)n3cc(CCO)nn3)CC2)n1	x	2	-7	5	x	4	x	x
COC(=O)c1cc(C(c2ccccc2O)C2CCCO2)n2cccc(C(C)(C)C)c12 (configuration not stated)	x	2	-1	-2	7	4	x	x
O=C(N/N=C/c1ccccc1C(=O)O)c1cc(-c2ccc3c4c(cccc24)CC3)n[nH]1	-4	2	6	-1	58*	2	62*	24*
O=C(NCCc1ccc(Cl)cc1)C1CCN(S(=O)(=O)c2cccs2)CC1	-6	2	-1	18	0	6	x	x
CCCSc1nc(C)c2cc(C)cc(C)c2n1	1	2	-3	3	2	8	x	x
Cc1ccc(C2CC2C(=O)NNC(=S)Nc2cccc(Cl)c2)cc1 (configuration not stated)	-28	-5	-5	-1	52*	-1	51*	19*
Cc1ccc(C)c(N2C(=N)S/C(=C\c3ccc(-c4ccccc4C(=O)O)o3)C2=O)c1	2	-4	7	21*	45*	11	39*	10*
N=C1/C(=C\c2ccc(SCc3ccccc3)o2)C(=O)N=C2SC=NN12	-1	0	0	0	29	-6	x	x
COc1ccc(C(=O)COC(=O)/C=C/c2ccc(S(=O)(=O)Nc3cccc(S(N)(=O)=O)c3)cc2)cc1	0	0	0	3	46*	-2	60*	20*
COc1cc(C2C(C#N)=C(N)Oc3cc(C)oc(=O)c32)cc(OC)c1OC (configuration not stated)	-11	-1	5	0	-1	-4	x	x
CCCCN(C)c1c2c(nc3ncnn13)CCCC2	x	2	-4	2	1	-3	x	x
CCc1noc(C)c1C(=O)N1CCN(CC(=O)OC)CC1	x	2	4	0	1	0	x	x
COc1ccc(NS(=O)(=O)c2ccc(NC(=S)NC(=O)/C=C/c3ccccc3)cc2)nn1	3	-1	-2	-3	40*	-4	51*	17*
CC(C)S(=O)(=O)c1nsc2nc(=O)c(/C=C3\C=Nc4ccccc43)c(N)n12	6	2	-1	-2	88*	-3	85*	55*
CC1CCCCC1NC(=O)COC(=O)c1c2c(nc3ccccc13)/C(=C/c1ccco1)CC2 (configuration not stated)	2	12	16	7	53*	7	51*	28*
COc1ccc(/C=N/NC(=O)c2[nH]c3ccc(Br)cc3c2-c2ccccc2)c(C(=O)O)c1OC	0	-2	-1	0	62*	-2	77*	43*
COc1ccc(N(CC(=O)Nc2ccccc2C(=O)O)S(=O)(=O)c2ccc(C)c([N+](=O)[O-])c2)cc1	-6	-3	5	3	72*	4	54*	17*
Cc1cc(C(=O)Nn2cnnc2)ccc1[N+](=O)[O-]	3	2	1	3	3	-3	x	x
COc1ccc(-c2cc(-c3nnc(SCC(=O)Nc4ccc(OCc5ccccc5)cc4)n3N)[nH]n2)cc1	x	2	-5	-2	9	-8	x	x
Cc1cc(C)cc(C(=O)OCCN(C)C2CN(Cc3cn(Cc4cccc(F)c4)nn3)S(=O)(=O)C2)c1 (configuration not stated)	x	-2	2	10	0	1	x	x
CCCC1CCC2(CC1)CCC2OC(=S)NCc1cccc(F)c1 (configuration not stated)	x	4	0	0	x	0	x	x
COC(=O)c1cc(-c2cccc3c2sc2ccccc23)c(=O)n2c1CCC2	x	-5	5	1	9	1	x	x

Source: PubChem BioAssay (The Scripps Research Institute Molecular Screening Center)
